# Assay results: ChEMBL document CHEMBL3433997, “St. Jude Leishmania screening dataset” (2016)
# Assays:
# Type in all cases: functional
# [1] = molecular target: Solute carrier family 2, facilitated glucose transporter member 1 (Homo sapiens) (UniProt P11166); assay: ST_JUDE_LEISH: Cytotoxicity at 2uM final concentration against transgenic Leishmania Mexicana promastigotes LmGLUT1 that are glucose transport deficient and complemented with the human glucose transporter GLUT1. Activity is measured by DNA content using SYBR green in vitro
# [2] = molecular target: Hexose transporter 1 (Plasmodium falciparum) (UniProt O97467); assay: ST_JUDE_LEISH: Cytotoxicity at 2uM final concentration against transgenic Leishmania Mexicana promastigotes LmPfHT that are glucose transport deficient and complemented with the Plasmodium falciparum hexose transporter. Activity is measured by DNA content using SYBR green in vitro
# [3] = molecular target: Glucose transporter (Leishmania mexicana) (UniProt O61059); assay: ST_JUDE_LEISH: Cytotoxicity at 2uM final concentration against transgenic Leishmania Mexicana promastigotes LmGT2 that are glucose transport deficient and complemented with the L. Mexicana glucose transporter 2. Activity is measured by DNA content using SYBR green in vitro
# Sequence of Solute carrier family 2, facilitated glucose transporter member 1 (Homo sapiens) (P11166 whole entry): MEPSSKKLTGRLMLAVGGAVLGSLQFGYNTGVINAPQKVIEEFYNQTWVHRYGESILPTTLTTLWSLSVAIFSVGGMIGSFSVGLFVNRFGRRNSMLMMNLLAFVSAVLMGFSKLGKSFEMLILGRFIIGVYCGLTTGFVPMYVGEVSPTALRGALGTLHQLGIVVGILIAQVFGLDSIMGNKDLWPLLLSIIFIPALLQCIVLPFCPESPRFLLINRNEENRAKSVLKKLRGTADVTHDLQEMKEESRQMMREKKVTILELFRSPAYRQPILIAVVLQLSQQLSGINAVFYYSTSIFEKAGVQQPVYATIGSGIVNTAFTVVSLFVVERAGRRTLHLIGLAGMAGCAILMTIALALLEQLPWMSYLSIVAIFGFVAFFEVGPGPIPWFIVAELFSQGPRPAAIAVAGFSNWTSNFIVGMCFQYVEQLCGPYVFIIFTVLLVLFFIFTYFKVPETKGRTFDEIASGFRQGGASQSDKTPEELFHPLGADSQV
SMILES,inhibition [1] [%],inhibition [2] [%],inhibition [3] [%]
CCN(CC)CC#Cc1ccc2[nH]c(C)c(Cl)c(=O)c2c1,3.66,3.51,4.12
O=C(Nc1cccnc1)c1cn(-c2ccccc2)nc1-c1cccs1,3.18,1.81,-1.31
COc1ccc(CN2CCC(CNCCc3ccccc3Oc3ccccc3)CC2)cc1,-1.06,-1.31,-2.59
Cc1ccc(NC(=O)c2cc(Br)cc(N3CCCN(C)CC3)c2)cc1F,-0.54,0.36,-1.29
